Out of some 310,000 compounds screened, about 14,000 (4.5%) showed an effect of 50% or more. The effect is printed as a negative number. Shown is part of a subset that was picked to be rich in strong results.
Biological target: human ether-à-go-go-related gene (hERG) potassium channel (human, UniProt Q12809)
Assay: primary screen, population patch clamp on CHO cells stably expressing hERG; higher = less effect of the substance
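Also: peak tail current of the secondary pulse compared with the same well before compound.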

human ether-à-go-go-related gene (hERG) potassium channel, sequence (Q12809 whole entry, looked up): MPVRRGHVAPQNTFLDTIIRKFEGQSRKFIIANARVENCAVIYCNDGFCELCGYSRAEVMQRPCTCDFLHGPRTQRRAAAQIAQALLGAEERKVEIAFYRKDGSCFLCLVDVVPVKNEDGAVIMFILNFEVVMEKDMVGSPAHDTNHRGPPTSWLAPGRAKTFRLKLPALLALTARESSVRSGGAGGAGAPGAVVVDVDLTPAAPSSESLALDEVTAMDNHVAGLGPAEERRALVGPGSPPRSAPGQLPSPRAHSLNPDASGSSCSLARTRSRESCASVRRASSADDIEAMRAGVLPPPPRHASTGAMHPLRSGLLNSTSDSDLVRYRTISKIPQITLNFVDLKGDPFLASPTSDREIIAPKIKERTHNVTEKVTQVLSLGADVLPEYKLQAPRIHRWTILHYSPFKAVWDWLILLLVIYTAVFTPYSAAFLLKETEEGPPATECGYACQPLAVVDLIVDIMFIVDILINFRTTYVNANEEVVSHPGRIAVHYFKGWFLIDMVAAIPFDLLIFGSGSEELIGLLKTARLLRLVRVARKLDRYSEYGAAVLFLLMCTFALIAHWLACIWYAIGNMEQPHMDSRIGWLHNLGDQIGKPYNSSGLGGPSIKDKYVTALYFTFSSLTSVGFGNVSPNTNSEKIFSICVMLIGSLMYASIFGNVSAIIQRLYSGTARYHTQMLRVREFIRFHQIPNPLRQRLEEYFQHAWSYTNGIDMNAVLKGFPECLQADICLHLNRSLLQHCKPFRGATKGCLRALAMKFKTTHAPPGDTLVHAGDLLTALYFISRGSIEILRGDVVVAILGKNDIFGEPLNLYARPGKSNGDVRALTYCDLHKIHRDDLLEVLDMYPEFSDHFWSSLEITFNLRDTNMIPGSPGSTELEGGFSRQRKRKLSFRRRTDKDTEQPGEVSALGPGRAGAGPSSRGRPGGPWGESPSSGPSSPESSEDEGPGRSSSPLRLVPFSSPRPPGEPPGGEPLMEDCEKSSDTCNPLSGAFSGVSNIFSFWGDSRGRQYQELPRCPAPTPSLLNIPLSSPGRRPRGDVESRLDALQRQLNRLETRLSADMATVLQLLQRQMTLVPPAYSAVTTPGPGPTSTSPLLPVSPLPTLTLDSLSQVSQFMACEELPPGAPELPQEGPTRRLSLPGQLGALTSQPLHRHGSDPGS

Point of comparison: `Cn1c(=O)c2c(nc(SCC(=O)c3cccs3)n2Cc2ccc(F)cc2)n(C)c1=O`, “hERG current change (%, negative = inhibition) at 10uM” value -13.2%. Against it:
- NC(=O)c1ccc(NC(=O)CN2CCN(Cc3ccccc3)CC2)cc1 — higher, -0.874%
- O=C(CN1CCN(Cc2ccccc2)CC1)Nc1ccc(Cl)cc1 — lower, -68.4%
- O=C(CN1CCN(Cc2ccccc2)CC1)Nc1ccc(Br)cc1 — lower, -71.9%
- O=C(CN1CCN(Cc2ccccc2)CC1)Nc1ccc(N2CCOCC2)cc1 — higher, -3.67%
- O=C(CN1CCN(Cc2ccccc2)CC1)Nc1ccccc1 — lower, -26.9%
- O=C(CN1CCN(Cc2ccccc2)CC1)Nc1ccc(Cl)cn1 — lower, -74.5%
- O=C(CN1CCOCC1)Nc1ccc(Cl)cn1 — higher, 20.6%
- C/C(=N\NC(=O)c1cccnc1)c1ccc(OC2OCCOC2Oc2ccc(/C(C)=N/NC(=O)c3cccnc3)cc2)cc1 (stereo not drawn) — higher, 8.81%
- COc1ccc(-n2c(=O)n(Cc3ccccc3)c(=O)c3[nH]cnc32)cc1 — lower, -17.1%
- COc1ccc(S(=O)(=O)NC2CCCC2)cc1C(N)=O — higher, 4.15%
- CCCn1c(=O)c(C(=O)Nc2ncccc2O)c(O)c2ccccc21 — higher, 11.1%
- Cc1cc(=O)oc2cc(OCC(=O)NCc3ccco3)ccc12 — higher, -6.81%
- Cc1cc(=O)oc2ccc(OCC(=O)O)cc12 — higher, 16.1%
- Cc1cc(=O)oc2ccc(OCC(=O)N(Cc3ccc(F)cc3)Cc3ccco3)cc12 — lower, -58.8%
- COc1ccc2ccccc2c1CNc1nnnn1C — higher, 17.9%
- CSc1ccc(S(=O)(=O)N2CCC(C(=O)N3CCOCC3)CC2)cc1 — higher, 2.57%
- Cc1coc2cc3oc(=O)c(CCC(=O)N4C[C@H]5C[C@@H](C4)c4cccc(=O)n4C5)c(C)c3cc12 — lower, -42.5%
- Cc1oc2c(C)c3oc(=O)c(CCC(=O)N4C[C@H]5C[C@@H](C4)c4cccc(=O)n4C5)c(C)c3cc2c1C — lower, -51.7%
- C=C(C)COc1ccc2c(C)c(CC(=O)N3C[C@H]4C[C@@H](C3)c3cccc(=O)n3C4)c(=O)oc2c1 — lower, -48.5%
- Cc1c(CC(=O)N2C[C@H]3C[C@@H](C2)c2cccc(=O)n2C3)c(=O)oc2c(C)c(O)ccc12 — higher, 4.94%
- Cc1coc2cc3oc(=O)c(CC(=O)N4C[C@H]5C[C@@H](C4)c4cccc(=O)n4C5)c(C)c3cc12 — lower, -41.5%
- COc1ccc2c(C)c(CC(=O)N3C[C@H]4C[C@@H](C3)c3cccc(=O)n3C4)c(=O)oc2c1 — lower, -32.4%
- Cc1c(CC(=O)N2C[C@H]3C[C@@H](C2)c2cccc(=O)n2C3)c(=O)oc2cc3occ(C(C)(C)C)c3cc12 — lower, -73.4%
- Cc1oc2cc3oc(=O)c(CCC(=O)N4C[C@H]5C[C@@H](C4)c4cccc(=O)n4C5)c(C)c3cc2c1C — lower, -54%
- COc1ccc2c(C)c(CC(=O)N3C[C@H]4C[C@@H](C3)c3cccc(=O)n3C4)c(=O)oc2c1OC — higher, -1.03%
- COc1ccc2c(C)c(CCC(=O)N3C[C@H]4C[C@@H](C3)c3cccc(=O)n3C4)c(=O)oc2c1 — lower, -34.9%
- Cc1c(CC(=O)N2C[C@H]3C[C@@H](C2)c2cccc(=O)n2C3)c(=O)oc2cc(O)c(Cl)cc12 — higher, 9.44%
- C=C(C)COc1ccc2c(C)c(CCC(=O)N3C[C@H]4C[C@@H](C3)c3cccc(=O)n3C4)c(=O)oc2c1 — lower, -60.4%
- CCOC(=O)c1ccc(NC(=O)Nc2ccc3c(c2)OCCO3)cc1 — higher, 10.6%
- COc1ccc(C(=O)c2ccccc2Cl)cc1 — lower, -34.5%
- O=C(CSc1nnc(CNC(=O)c2ccccc2F)o1)NCc1ccccc1 — higher, -7.93%
- Cc1ccc(NC(=O)COC(=O)C2CC(=O)N(Cc3ccccc3)C2)cc1S(=O)(=O)N(C)C (stereo not drawn) — higher, 7.45%
- CCCn1ccnc1SC(C)C(=O)Nc1c(C)n(C)n(-c2ccccc2)c1=O (stereo not drawn) — higher, 16.9%
- CN1C(=O)N(C)c2ccc(Br)c3cccc1c23 — higher, 23.5%
- CC(OC(=O)c1ccccc1C(=O)N(C)c1ccccc1)C(=O)Nc1ccc(C(N)=O)cc1 (stereo not drawn) — higher, -4.36%
- COc1ccc(-c2cc(=O)oc3cc(OCC(=O)N4C[C@H]5C[C@@H](C4)c4cccc(=O)n4C5)ccc23)cc1 — lower, -53.5%
- Cc1c(OCC(=O)N2C[C@H]3C[C@@H](C2)c2cccc(=O)n2C3)ccc2c3c(c(=O)oc12)CCCC3 — lower, -13.5%
- CCc1cc(=O)oc2cc(OCC(=O)N3C[C@H]4C[C@@H](C3)c3cccc(=O)n3C4)ccc12 — higher, 8.87%
- Cc1c(C)c2ccc(OCC(=O)N3C[C@H]4C[C@@H](C3)c3cccc(=O)n3C4)c(C)c2oc1=O — higher, 1.39%
- Cc1cc(=O)oc2cc(OCC(=O)N3C[C@H]4C[C@@H](C3)c3cccc(=O)n3C4)ccc12 — higher, 1.52%
- Cc1coc2c(C)c3oc(=O)c(CCC(=O)N4C[C@H]5C[C@@H](C4)c4cccc(=O)n4C5)c(C)c3cc12 — lower, -50.6%

— PMC4336329 (PLoS ONE, 2015)
